The record followed here is PubChem BioAssay (EPA / NIEHS).

A word on the AC50: it is the midpoint of the concentration-response curve, whichever way the signal moves.

Read-out in assay [1]: Interleukin-8 (IL8), CXCL8 (gene 3576)
The assay can be described thus: BSK_hDFCGF_IL8: BioMAP Diversity Plus: hDFCGF Assay for Interleukin-8 (IL8) Biomarker Activity (AID 2283058). The note with it: primary human foreskin fibroblasts; actives raise or lower the signal. A digest of the protocol: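 Primary human foreskin fibroblasts (hDFCGF system) dosed with chemical; IL-8 measured by ELISA 24 hours later. Bidirectional curve fitting relative to DMSO baseline; cytotoxicity tracked in parallel cultures by SRB total protein staining.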

Assay [2] in a line: BSK_hDFCGF_Proliferation: Cell Proliferation Assessment in the BioMAP Diversity Plus: hDFCGF Assay (AID 2283059).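 Further: curves fitted for both rise and fall of signal versus DMSO baseline.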 The note with it: primary human foreskin fibroblasts. A digest of the protocol: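 Sub-confluent human foreskin fibroblast cultures receive test chemical […]. Relative cell number is quantified by sulforhodamine B staining (0.1%, after 10% TCA fixation) at 560 nm, with bidirectional fitting referenced to DMSO.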

Read-out in assay [3]: Macrophage colony-stimulating factor (MCSF), CSF1 (gene 1435)
The assay can be described thus: BSK_hDFCGF_MCSF: BioMAP Diversity Plus: hDFCGF Assay for Macrophage colony-stimulating factor (MCSF) Biomarker Activity (AID 2283060). The note with it: primary human foreskin fibroblasts; actives raise or lower the signal. The procedure, abridged:
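Human foreskin fibroblast primary cultures; M-CSF measured by ELISA 24 hours after chemical dosing. Bidirectional fitting relative to DMSO, with overt cytotoxicity tracked by parallel SRB total-protein staining (0.1% SRB, 10% TCA fixation, 560 nm).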

The nature of assay [4]: BSK_hDFCGF_SRB: Viability Assessment in the BioMAP Diversity Plus: hDFCGF Assay (AID 2283061).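 Further: cells exposed to compound for 24 h before the read.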 Particulars: primary human foreskin fibroblasts. A digest of the protocol:
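Human foreskin fibroblasts in 96-well plates were treated 24 h. Total protein was measured by 0.1% SRB staining after 10% TCA fixation, read at 560 nm. Data were fitted bidirectionally against DMSO.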

Read-out in assay [5]: TIMP metallopeptidase inhibitor 1 (TIMP1), TIMP1 (gene 7076)
Kind of assay: BSK_hDFCGF_TIMP1: BioMAP Diversity Plus: hDFCGF Assay for TIMP metallopeptidase inhibitor 1 (TIMP1) Biomarker Activity (AID 2283062). Particulars: primary human foreskin fibroblasts; actives raise or lower the signal. The procedure, abridged: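 Human foreskin fibroblast primary cultures dosed for 24 h; secreted/surface TIMP-1 quantified by ELISA. Bidirectional curve fitting against DMSO baseline; cytotoxicity tracked in parallel cultures by SRB total-protein staining.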

Read-out in assay [6]: Monokine induced gamma interferon (MIG), CXCL9 (gene 4283)
The assay can be described thus: BSK_hDFCGF_MIG: BioMAP Diversity Plus: hDFCGF Assay for Monokine induced gamma interferon (MIG) Biomarker Activity (AID 2283063). Particulars: primary human foreskin fibroblasts; actives raise or lower the signal. A digest of the protocol: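 MIG/CXCL9 measured by ELISA 24 h after dosing primary human skin fibroblasts. Activity fitted in both directions against DMSO controls. Cytotoxicity was checked in parallel cultures by SRB staining read at 560 nm.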

Read-out in assay [7]: Matrix Metallopeptidase 1 (MMP1), MMP1 (gene 4312)
The assay can be described thus: BSK_hDFCGF_MMP1: BioMAP Diversity Plus: hDFCGF Assay for Matrix Metallopeptidase 1 (MMP1) Biomarker Activity (AID 2283064). The note with it: primary human foreskin fibroblasts; actives raise or lower the signal. A digest of the protocol: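 Primary human foreskin fibroblasts in the hDFCGF system were dosed with test chemical, and MMP1 was measured by ELISA 24 h later. Values come from bidirectional curve fitting against the DMSO baseline.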

Read-out in assay [8]: Vascular cell adhesion molecule 1 (VCAM1), VCAM1 (gene 7412)
Kind of assay: BSK_hDFCGF_VCAM1: BioMAP Diversity Plus: hDFCGF Assay for Vascular cell adhesion molecule 1 (VCAM1) Biomarker Activity (AID 2283065).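 On AC50: VCAM-1 protein level quantified by ELISA after 24 h chemical exposure.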 Particulars: primary human foreskin fibroblasts; actives raise or lower the signal. The procedure, abridged:
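Human foreskin fibroblast primary cells dosed with chemical, VCAM-1 measured by ELISA at 24 h. Bidirectional curve fitting relative to DMSO as negative control/baseline.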

Read-out in assay [9]: Plasminogen activator inhibitor-1 (PAI1), SERPINE1 (gene 5054)
Kind of assay: BSK_hDFCGF_PAI1: BioMAP Diversity Plus: hDFCGF Assay for Plasminogen activator inhibitor-1 (PAI1) Biomarker Activity (AID 2283066). The note with it: primary human foreskin fibroblasts; actives raise or lower the signal. A digest of the protocol:
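Human foreskin fibroblasts in the hDFCGF system were dosed with compound for 24 h; PAI-1 was quantified by ELISA. Bidirectional curve fitting used DMSO as negative control and baseline.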

Read-out in assay [10]: Interferon-gamma inducible Protein 10 (IP10), CXCL10 (gene 3627)
The assay can be described thus: BSK_KF3CT_IP10: BioMAP Diversity Plus: KF3CT Assay for Interferon-gamma inducible Protein 10 (IP10) Biomarker Activity (AID 2283068). Particulars: primary human keratinocytes with fibroblasts; actives raise or lower the signal. A digest of the protocol:
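ELISA read-out of IP-10 after 24 h chemical dosing of human skin primary co-culture (keratinocytes, foreskin fibroblasts). Gain or loss of signal relative to DMSO, bidirectional curve fit.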

Assay [11] is described as follows: BSK_KF3CT_SRB: Viability Assessment in the BioMAP Diversity Plus: KF3CT Assay (AID 2283069).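 Further: total protein by sulforhodamine B staining as a cytotoxicity measure; read 24 h after compound addition.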 Particulars: primary human keratinocytes with fibroblasts. A digest of the protocol:
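Human primary keratinocyte plus foreskin fibroblast co-culture exposed to chemicals for 24 h. Total protein measured by 0.1% sulforhodamine B staining after 10% TCA fixation, read at 560 nm; bidirectional fitting versus DMSO baseline.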

Read-out in assay [12]: Interleukin-1 alpha (IL1a), IL1A (gene 3552)
The assay can be described thus: BSK_KF3CT_IL1a: BioMAP Diversity Plus: KF3CT Assay for Interleukin-1 alpha (IL1a) Biomarker Activity (AID 2283070). The note with it: primary human keratinocytes with fibroblasts; actives raise or lower the signal. The procedure, abridged: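 Human keratinocyte plus foreskin fibroblast primary co-culture, sampled 24 h after chemical dosing. IL-1a measured by ELISA; responses fitted bidirectionally against DMSO baseline (negative control), so gain or loss of signal both count.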

Read-out in assay [13]: Matrix Metallopeptidase 9 (MMP9), MMP9 (gene 4318)
Kind of assay: BSK_KF3CT_MMP9: BioMAP Diversity Plus: KF3CT Assay for Matrix Metallopeptidase 9 (MMP9) Biomarker Activity (AID 2283074).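 On AC50: MMP9 protein level quantified by ELISA in the co-culture.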 The note with it: primary human keratinocytes with fibroblasts; actives raise or lower the signal. A digest of the protocol: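 Keratinocyte plus foreskin fibroblast human primary skin co-culture was dosed with chemical and MMP-9 was quantified by ELISA 24 h later. Bidirectional curve fitting used DMSO as negative control and activity baseline.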

Read-out in assay [14]: urokinase plasminogen activator (uPA), PLAU (gene 5328)
Kind of assay: BSK_KF3CT_uPA: BioMAP Diversity Plus: KF3CT Assay for urokinase plasminogen activator (uPA) Biomarker Activity (AID 2283075). Particulars: primary human keratinocytes with fibroblasts; actives raise or lower the signal. The procedure, abridged:
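Human keratinocyte plus foreskin fibroblast primary co-culture exposed to chemical for 24 h. uPA levels were quantified by ELISA, and activity was fitted bidirectionally against a DMSO negative-control baseline.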

Read-out in a further assay: CD40, CD40 (gene 958)
The assay can be described thus: BSK_LPS_CD40: BioMAP Diversity Plus: LPS Assay for CD40 Biomarker Activity (AID 2283076). Particulars: primary human HUVEC with PBMC; actives raise or lower the signal. The procedure, abridged:
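HUVEC plus PBMC co-culture stimulated with LPS; CD40 quantified by ELISA 24 h after compound dosing. Fitting was bidirectional relative to DMSO. SRB staining of parallel cultures flagged overt cytotoxicity.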

Read-out in assay [15]: E-selectin (Homo sapiens) (UniProt P16581)
The assay can be described thus: BSK_LPS_Eselectin: BioMAP Diversity Plus: LPS Assay for Eselectin Biomarker Activity (AID 2283077). Particulars: primary human HUVEC with PBMC; actives raise or lower the signal. The procedure, abridged:
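Human umbilical vein endothelial cells co-cultured with PBMC under LPS stimulation; cell-surface E-selectin measured by ELISA 24 h after dosing. Change in either direction versus DMSO, with SRB total-protein staining in parallel cultures for cytotoxicity.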

Assay [16] can be described thus: BSK_LPS_SRB: Viability Assessment in the BioMAP Diversity Plus: LPS Assay (AID 2283079).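 Further: total protein by sulforhodamine B absorbance as a cytotoxicity measure; measured one day after compound addition.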 Particulars: primary human HUVEC with PBMC. A digest of the protocol: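 Co-culture of human umbilical vein endothelial cells and PBMC, read 24 h after dosing. Total protein by 0.1% SRB staining after 10% TCA fixation, absorbance at 560 nm; bidirectional fit against DMSO.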
Read-out in assay [17]: Macrophage colony-stimulating factor (MCSF), CSF1 (gene 1435)
The assay can be described thus: BSK_LPS_MCSF: BioMAP Diversity Plus: LPS Assay for Macrophage colony-stimulating factor (MCSF) Biomarker Activity (AID 2283083). Particulars: primary human HUVEC with PBMC; actives raise or lower the signal. The procedure, abridged: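 HUVEC–PBMC co-culture, M-CSF measured by ELISA 24 h after chemical dosing. Fitted in both directions relative to DMSO as negative control; overt cytotoxicity assessed by SRB total-protein staining in parallel cultures.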

Read-out in assay [18]: Tissue Factor, F3 (gene 2152)
Kind of assay: BSK_LPS_TissueFactor: BioMAP Diversity Plus: LPS Assay for Tissue Factor Biomarker Activity (AID 2283084). The note with it: primary human HUVEC with PBMC; actives raise or lower the signal. The procedure, abridged: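 Human umbilical vein endothelial cells co-cultured with PBMC were dosed with compound. Cell-surface CD142 was measured by ELISA 24 h later. Activity was fitted bidirectionally against DMSO, with SRB total-protein staining in parallel cultures for cytotoxicity.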

Read-out in assay [19]: Tumor necrosis factor (Homo sapiens) (UniProt P01375)
Kind of assay: BSK_LPS_TNFa: BioMAP Diversity Plus: LPS Assay for Tumour Necrosis Factor alpha (TNFa) Biomarker Activity (AID 2283085).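 On AC50: TNFa protein level quantified by ELISA in the co-culture.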 Particulars: primary human HUVEC with PBMC; actives raise or lower the signal. The procedure, abridged: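 Human umbilical vein endothelial cells co-cultured with PBMC were exposed to test chemical and TNFa measured by ELISA 24 h after dosing. Bidirectional curve fitting was done relative to DMSO as negative control and baseline.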

Activity calls are given as the source filed them. How the source made its calls: active means hit-call score of the fitted dose curve at least 0.9, where 1 is the maximum; inactive means score below 0.9.

Tumor necrosis factor (Homo sapiens), sequence (P01375 whole entry, looked up): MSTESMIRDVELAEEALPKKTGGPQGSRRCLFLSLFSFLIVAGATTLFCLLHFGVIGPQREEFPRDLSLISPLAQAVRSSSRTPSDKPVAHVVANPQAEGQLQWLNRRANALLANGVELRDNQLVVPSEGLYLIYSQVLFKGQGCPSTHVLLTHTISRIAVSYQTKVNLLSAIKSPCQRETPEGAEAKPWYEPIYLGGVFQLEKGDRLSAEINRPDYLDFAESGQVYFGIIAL
E-selectin (Homo sapiens), sequence (P16581 whole entry, looked up): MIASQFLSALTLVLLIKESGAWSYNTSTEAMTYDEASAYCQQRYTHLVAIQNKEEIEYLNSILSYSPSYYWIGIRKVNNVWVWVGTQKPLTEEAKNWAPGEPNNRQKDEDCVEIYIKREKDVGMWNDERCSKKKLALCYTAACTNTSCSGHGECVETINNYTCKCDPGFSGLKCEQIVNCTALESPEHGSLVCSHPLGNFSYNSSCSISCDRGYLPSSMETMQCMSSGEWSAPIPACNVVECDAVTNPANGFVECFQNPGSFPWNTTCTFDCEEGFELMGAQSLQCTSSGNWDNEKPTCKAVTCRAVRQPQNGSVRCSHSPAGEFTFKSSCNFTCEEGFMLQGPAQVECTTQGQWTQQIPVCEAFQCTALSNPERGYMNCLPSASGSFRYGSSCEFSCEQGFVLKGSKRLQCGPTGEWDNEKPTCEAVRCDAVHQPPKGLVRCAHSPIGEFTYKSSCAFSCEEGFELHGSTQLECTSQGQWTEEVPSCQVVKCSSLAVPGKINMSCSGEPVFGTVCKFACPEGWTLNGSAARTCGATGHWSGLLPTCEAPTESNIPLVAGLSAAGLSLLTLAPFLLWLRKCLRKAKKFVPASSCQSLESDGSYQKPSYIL

`COc1ccc(CO)cc1`: the outcome in assay [1], in assay [2], in [3], in [4], in [5] and in assay [6] was inactive. The outcome in [7], in assay [8], in assay [9], in assay [10], in assay [11] and in assay [12] was inactive. Further, the outcome in [13] was “inactive”; in assay [14], “inactive”; in the assay with CD40, CD40 (gene 958), “inactive”; in assay [15], “inactive”; in assay [16], “inactive”; in assay [17] it was “inactive”. In addition, the result in assay [18] and in [19] was inactive.

In the case of `O=S(=O)(c1ccccc1)c1ccccc1`, the result in assay [1], in assay [2], in assay [3], in assay [4], in assay [5] and in assay [6] was inactive. The outcome in assay [7], in assay [8], in assay [9], in assay [10], in [11] and in assay [12] was inactive. In addition, the outcome is “inactive” in assay [13]; “inactive” in [14]; “inactive” with CD40, CD40 (gene 958); “inactive” in assay [15]; “inactive” in [16]; “inactive” in assay [17]. The result in assay [18] and in assay [19] was inactive.

Turning to `O=C(CCl)c1ccccc1`, the AC50 in [1] was 7.52 µM (active); in assay [2] it was 1.4 µM (active); in assay [3], 5.84 µM (active); in [4] it was 4.74 µM (active); in assay [5], 5.12 µM (active); in [6] it was 6.78 µM (active). Further, the AC50 was 9.79 µM (active) in assay [7]; 2.56 µM (active) in [8]; 6.44 µM (active) in assay [9]; 13.8 µM (active) in assay [10]; 30.9 µM (active) in assay [11]; 28.4 µM (active) in assay [12]. For the same compound, the AC50 in assay [13] was 18 µM (active); in assay [14], 30 µM (active); with CD40, CD40 (gene 958) it was 4.58 µM (active); in [15] it was 6.13 µM (active); in assay [16] it was 15.2 µM (active); in [17] it was 4.37 µM (active). Further, the values for the AC50 in assay [18] and in assay [19] were 5.81 µM (active) and 4.58 µM (active), respectively.

Turning to `CNC(=O)Oc1cc(C)c(SC)c(C)c1`, the outcome in assay [1], in assay [2], in assay [3], in assay [4], in assay [5] and in assay [6] was inactive. Moreover, the result in assay [7], in assay [8], in assay [9], in assay [10], in [11] and in assay [12] was inactive. The result in [13], in assay [14], in assay [15], in assay [16], in [17] and in assay [18] was inactive. In assay [19], the result was inactive. In the assay with CD40, CD40 (gene 958), the AC50 is 20 µM (active).

For `C=CC(=O)OCC(CC)CCCC` (stereo not given), the outcome in assay [1] is “inactive”; in assay [10], “inactive”; in assay [11] it was “inactive”; in assay [13] it was “inactive”; with CD40, CD40 (gene 958) it was “inactive”; in assay [15] it was “inactive”. In addition, the outcome in assay [16], in assay [17], in [18] and in assay [19] was inactive. Also, the AC50 in assay [2] is 30.3 µM (active); in assay [3], 20 µM (active); in assay [4] it was 32.2 µM (active); in assay [5], 27.5 µM (active); in assay [6], 30.5 µM (active); in [7] it was 30.4 µM (active). Moreover, the AC50 in assay [8] was 16 µM (active); in [9] it was 20 µM (active); in [12] it was 6.47 µM (active); in [14], 0.016 µM (active).
